Assay outcomes as filed in PubChem.
This is one part of a sample in which hits are shown more often than they occur.
NSD2 block: inhibitors of human NSD2, primary screen, biochemical, plate reader, single point | 44,000 compounds, 0.07% hits | NSD2-SET H3K36me1 DELFIA fluorescence | inhibition, % at 12.5 µM | Histone-lysine N-methyltransferase NSD2 (Homo sapiens), O96028; in the data active means inhibition above about 54%, passing the limit was not always enough;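 further: inhibitors reduce the monomethyl H3K36 fluorescence signal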
Numbers stand for hits; - = inactive.

SMILES | NSD2 block
COC(=O)C1=CC(C(=O)c2ccccc2)=NN(c2ccccc2)C1C(=O)OC (configuration not stated) | -
CN(C)CCOC(=O)COc1ccc(Cl)cc1 | -
O=C(CCCCCC(=O)N/N=C/c1ccccc1)NO | -
CO[C@@H]1C=C[C@@]23c4cc5c(cc4CN(CC2O)[C@H]3C1)OCO5 (some centres not stated) | -
COc1ccc(/C=N/NC(=O)CCCCC(=O)NO)cc1 | -
Cc1ccc(NC2=CC(=O)c3sc(C)nc3C2=O)cc1 | 74
CC(CC(N)=O)OC(=O)c1cc(Cl)cc(O)c1O (configuration not stated) | -
O=C(CCCCCC(=O)N/N=C/c1cccc(Br)c1)NO | -
[N-]=[N+]=Nc1cccc(C(=O)N2CCN(c3ccccc3)CC2)c1 | -
C[C@@H]1CN([C@@H](C)CO)C(=O)c2cc(NC(=O)Nc3ccccc3)ccc2O[C@@H](C)CCCCO[C@@H]1CN(C)S(=O)(=O)c1ccc(F)cc1 | -
COC(=O)CCCCCCC(=O)N/N=C/c1ccc([N+](=O)[O-])s1 | -
COC(=O)CCCCCCC(=O)N/N=C/c1ccccc1C(=O)O | -
COc1ccc2c(c1)O[C@H]1c3ccc(O)cc3OC[C@@H]21 | -
COc1cc(C[C@H]2CO[C@H](c3ccc(O[C@@H]4O[C@H](CO)[C@@H](O)[C@H](O)[C@H]4O)c(OC)c3)[C@H]2CO)ccc1O | -
N#Cc1cccc(NCCN2CCNC2=O)n1 | -
O=C(CCCCCCC(=O)Nc1ccccc1O)N/N=C/c1ccc2ccccc2c1O | -
O=C(NO)c1ccc(C(=O)N/N=C/c2cccc3ccccc23)cc1 | -
CC12CC(c3ccoc3)OC(=O)C1CCC1(C)C2C2OC(=O)C1(O)C1OC21 (configuration not stated) | -
O=C(CCCCCC(=O)Nc1ccccc1O)N/N=C/c1ccc(OCCO)cc1 | -
COC(=O)C1=COC(O[C@@H]2O[C@H](CO)[C@@H](O)[C@H](O)[C@H]2O)[C@H]2[C@@H]1[C@H](OC(=O)CCc1ccc(O)cc1)C[C@]2(C)O (some centres not stated) | -
C/C=C/[C@H](CCn1cc([C@H](O)c2ccccc2)nn1)[Si](C)(C)c1ccc(OC)cc1 | -
Cc1ccc(OCc2nc(N)nc(N(C)C)n2)cc1C | -
O=C(CCCCC(=O)N/N=C/c1ccc(-c2ccccc2)cc1)NO | -
COc1cc(CCC(O)CC(O)CCc2ccc(O)c(O)c2)ccc1O (configuration not stated) | -
CC(C)(C)ONC(=O)c1ccc(-n2cc(C(=O)NO)nn2)cc1 | -
SMILES | NSD2 block
O=C(CCCCC(=O)N/N=C/c1ccc(Br)s1)NO | -
CC(=O)O[C@@H]1CC2C(C)(C)CCC[C@]2(CO)C2=C1C(=O)C(C(C)C)C(=O)C2=O (some centres not stated) | -
O=C(c1ccccc1)N1CC(=O)N(OCc2ccccc2)C1c1cccs1 (configuration not stated) | -
O=C(CCCCCCC(=O)Nc1ccccc1O)N/N=C/c1cccc(Oc2ccccc2)c1 | -
O=C(NO)c1cccc(C(=O)N/N=C/c2ccc(O)c(F)c2)c1 | -
O=C(CCCCCC(=O)Nc1ccccc1O)N/N=C/[C@H](O)[C@@H](O)[C@H](O)CO | -
COC(=O)C(Cc1c[nH]c2ccccc12)NC(=O)C(NC(=O)C(C)NC(=O)/C=C/C(=O)O)C(C)c1c[nH]c2ccccc12 (configuration not stated) | -
COC(=O)CCCCCCC(=O)N/N=C/c1cccnc1 | -
CC1(C(=O)c2ccccc2)C2c3c(ccc4ccccc34)OC(=O)C21C(=O)c1ccco1 (configuration not stated) | -
CC1(C)CC[C@]2(C(=O)O[C@@H]3O[C@H](CO[C@@H]4O[C@H](CO)[C@@H](O)[C@H](O)[C@H]4O)[C@@H](O)[C@H](O[C@@H]4O[C@H](CO)[C@@H](O)[C@H](O)[C@H]4O)[C@H]3O)CC[C@]3(C)C(=CCC4[C@@]5(C)CC[C@H](O)[C@@](C)(C(=O)O)C5CC[C@]43C)C2C1 (some centres not stated) | -
CCOc1cc(OCC)cc(C(=O)N[C@@H](Cc2ccc(-n3cc(COc4ccccc4/C=C(C)/C=C/C(=O)NO)nn3)cc2)C(=O)OC)c1 | -
COc1c(O)c2c(=O)cc3c4c5c(cc(=O)c6c(O)c(OC)c(CC(C)O)c(c(c1CC(C)O)c24)c65)OCO3 (configuration not stated) | -
C[C@H]1CCCCO[C@@H](CN(C)S(=O)(=O)c2ccc(F)cc2)[C@@H](C)CN([C@@H](C)CO)C(=O)c2cc(NC(=O)Nc3ccccc3)ccc2O1 | -
O=C(O)/C=C\C(=O)Nc1ccccc1SCC(O)Cn1ccc(C(F)(F)F)n1 (configuration not stated) | -
COc1cc(/C=N/NC(=O)CCCCCCC(=O)Nc2ccccc2O)c([N+](=O)[O-])cc1OC | -
COC(=O)CCCCCCC(=O)N/N=C/c1ccc(OCCCN(C)C)cc1 | -
COc1ccc(C(=O)Nc2cccc(N=[N+]=[N-])c2)cc1 | -
